Assay results reported in the supplement of paper PMC6555819.

Legend:
Assay in all cases: PBM binding z-score (relative to random genomic background probes); higher = stronger binding; sequences stand for … in GC…GCGATTGACAGCGTAGAATGAAGG
[1] = tested on: RARb homodimer (NR concentration 270 nM)
In short: (§1)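 Ligand-free nuclear receptor dimers were bound for 1 h to custom Agilent 4×180K protein-binding microarrays. Detection used antibodies against each partner (one per run). Binding z-scores rest on regression-normalized fluorescence, with random background probes as the reference.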

[2] = tested on: RARg:RXRa (NR concentration 270 nM, RXRa partner concentration 90 nM)
In short: as §1

[3] = tested on: RARg homodimer (NR concentration 270 nM)
In short: as §1

[4] = tested on: RXRa DBDmut IVT, anti-RXR (DBD mutation: RXRa K156A/R161A, NR concentration 90 nM)
In short: as §1

[5] = tested on: RXRa homodimer (NR concentration 180 nM)
In short: as §1

[6] = tested on: THRa:RXRa (NR concentration 90 nM, RXRa partner concentration 90 nM)
In short: as §1

[7] = tested on: THRa homodimer (NR concentration 90 nM)
In short: as §1

[8] = tested on: VDR homodimer (NR concentration 270 nM)
In short: as §1

Row | Sequence | PBM binding z-score [1] | PBM binding z-score [2] | PBM binding z-score [3] | PBM binding z-score [4] | PBM binding z-score [5] | PBM binding z-score [6] | PBM binding z-score [7] | PBM binding z-score [8]
1 | ACTAGCATGCCAAGGGTCACTCAAGATTAGTCCG | 3.83 | 3.77 | 3.69 | 0.719 | 3.91 | 2.75 | 0.299 | 1.64
2 | ATCGAAAGGTCGTGAGGTGAGGATACAGAAAGGC | 3.16 | 4.81 | 3.99 | 1.31 | 5.33 | 3.74 | 2.51 | 0.974
3 | CTCGAAAGGTCGGTTAAGGTGAGTATACGGATAA | 2.84 | 2.94 | 3.26 | 0.811 | 2.41 | 4.88 | 2.1 | 0.781
4 | CCAGACAGGCGAAAGGTAACTCAGTCTGGTACGC | -0.261 | 0.0389 | -0.491 | -0.267 | 0.25 | -0.18 | -0.896 | -0.57
5 | ATCGAAACGTCGAAGGTGAGTATACCCACCCGAA | -0.0717 | 0.382 | 0.461 | -1.07 | 0.361 | 0.0237 | -0.567 | -0.497
6 | CGTCCAAGGCCAGAGAGGTCAGTGAATGCCGAGT | 4.2 | 3.05 | 4.27 | 1.06 | 2.22 | 2.77 | 0.817 | 2.55
7 | CAAACTACGTCACAGAGGTCAAAGTCCGTGCGTA | 4.71 | 5.46 | 4.64 | 1.87 | 6.27 | 3.7 | 1.47 | 4.03
8 | CCGAGTAGGTTATAGGGCATTCAGGCAACGGTGA | 1.33 | 0.821 | 0.848 | 0.485 | 1.19 | 0.932 | 0.256 | 0.435
9 | CCTCGGACGACAACAGGAGGTCAGAGCTGCCAGA | 2.97 | 1.95 | 1.99 | -0.432 | 1.84 | 1.92 | 0.602 | 0.934
10 | CCTAGCAGGCCAGGGTCACTCGAGCATTTCGCTT | 2.57 | 3.06 | 2.18 | 0.188 | 3.57 | 2.83 | 0.909 | 1.33
11 | CCTAGTGGGCCAAAAAGGTCATTGATGCCGATAA | 4.28 | 4.7 | 4.5 | 0.794 | 4.79 | 2.71 | 0.434 | 2.66
12 | ATCTCTAGGTAACAAGTCCAGTGAAAGAGAGGAC | 0.709 | 0.499 | 0.722 | 0.0341 | 0.552 | 0.997 | 0.64 | 0.635
13 | TCGAGTAGGTTAGACGGGGCATTCAGCCAACATA | 0.538 | 0.307 | 0.0787 | 0.0493 | 0.305 | 0.812 | -0.51 | -0.0872
14 | AAGACAGGGTCACTAGGCCAGAGTAGGTACGAAT | 3.02 | 4.97 | 4.66 | 2.26 | 5.58 | 3.1 | 0.755 | 1.87
